We go through 14 compounds from PubChem BioAssay.

The nature of experiment [1]: compounds altering viability of human ES cells (AID 493140; call rule not given here;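 further: cells exposed to compounds for four days before counting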). Particulars: human embryonic stem cell survival screen; stronger effect = higher value.
Experiment [2] can be described thus: EMT-state selective cytotoxicity in co-culture – imaging, PC-3E GFP, TEM4-18 mCherry, primary screen (AID 1345086;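 active means compounds killing one labelled cell type while sparing the other, by normalised counts and ratio limits, not self-fluorescent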;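 on all read-outs here: cells exposed to compound for 72 h before imaging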;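 on red/green cell ratio (normalised): normalised mesenchymal count divided by normalised epithelial count so high means epithelial killing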). Particulars: PC-3E GFP / TEM4-18 mCherry co-culture, imaging cell counts, at 1 µM; for red/green cell ratio (normalised): actives lie on both sides, counts scaled to control wells, 1 = unselective.
Experiment [3] is described as follows: viability loss with induced miR-34 in A549 – imaging, A549 dox-inducible miR-34, nuclei and caspase counts, primary screen (AID 1347080;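 active means compounds whose cell count with miR-34 switched on is under 0.7 times the count with it off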). Particulars: A549 miR-34 inducible, Hoechst nuclei count, 48 h.
Experiment [4] is described as follows: P. berghei load reduction in hepatocytes – cell-based, HepG2, luciferase luminescence, HepG2 viability, primary screen (AID 624349).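 Further: 100% = mean of DMSO negative control wells on the same plate.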 Conditions: P. berghei liver stage in HepG2, luciferase luminescence, concentration not given here; parasite load remaining: stronger effect = lower value; viability: measured here: HepG2 viability without parasites.
Experiment [5] addresses NAD(+) hydrolase SARM1 (Homo sapiens) (UniProt Q6SZW1). The experiment is described as follows: blocking NAD cleavage by SARM1 SAM-TIR – cell lysate, NAD-Glo luminescence (AID 1508614;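 active means compound whose remaining NAD level is above about 45 nM, limit read from the data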). Conditions: SAM-TIR HEK293T lysate NADase, at 1 µM, stronger effect = higher value.
The mark [6] stands for this setting: measured here: epithelial PC-3E GFP cell survival.
[7] abbreviates: measured here: mesenchymal TEM4-18 mCherry cell survival.
The mark [8] stands for this setting: stronger effect = lower value, cell number ratio, induced over uninduced.
Setting [9] is: measured here: relative caspase fold change +Dox/-Dox.
[10] abbreviates: measured here: total cells with miR-34 induction, stronger effect = lower value.
[11] abbreviates: measured here: total cells without miR-34 induction.

Where “and” joins values, the source holds several entries; their conditions need not be identical. Equal values may be shown once. Calls of active or inactive are those of the source. Unless noted, no stated cut-off is given here; in the data, active means parasite load remaining mostly below about 12% (no sharp cut-off); inactive means mostly above about 10%. Numbered stars: 1 amine (or outer) side, 2 acyl side, 3 side chain; on linkers, the order of the positions; unused ones are H or OH. Bridge positions count the residues as written; N and C are the ends. Square brackets hold non-standard residues; d marks the D form. Peptide text beside a SMILES is read from it. I, II: the chains in the order shown. Actinocin(9to1) = Cc1c2oc3c(C)ccc(C(=O)[*:1])c3nc-2c(C(=O)[*:2])c(N)c1=O; NMeV = CN[CH](C(=O)O)C(C)C; Sar = CNCC(=O)O

NAD(+) hydrolase SARM1 (Homo sapiens), sequence (Q6SZW1 whole entry, looked up): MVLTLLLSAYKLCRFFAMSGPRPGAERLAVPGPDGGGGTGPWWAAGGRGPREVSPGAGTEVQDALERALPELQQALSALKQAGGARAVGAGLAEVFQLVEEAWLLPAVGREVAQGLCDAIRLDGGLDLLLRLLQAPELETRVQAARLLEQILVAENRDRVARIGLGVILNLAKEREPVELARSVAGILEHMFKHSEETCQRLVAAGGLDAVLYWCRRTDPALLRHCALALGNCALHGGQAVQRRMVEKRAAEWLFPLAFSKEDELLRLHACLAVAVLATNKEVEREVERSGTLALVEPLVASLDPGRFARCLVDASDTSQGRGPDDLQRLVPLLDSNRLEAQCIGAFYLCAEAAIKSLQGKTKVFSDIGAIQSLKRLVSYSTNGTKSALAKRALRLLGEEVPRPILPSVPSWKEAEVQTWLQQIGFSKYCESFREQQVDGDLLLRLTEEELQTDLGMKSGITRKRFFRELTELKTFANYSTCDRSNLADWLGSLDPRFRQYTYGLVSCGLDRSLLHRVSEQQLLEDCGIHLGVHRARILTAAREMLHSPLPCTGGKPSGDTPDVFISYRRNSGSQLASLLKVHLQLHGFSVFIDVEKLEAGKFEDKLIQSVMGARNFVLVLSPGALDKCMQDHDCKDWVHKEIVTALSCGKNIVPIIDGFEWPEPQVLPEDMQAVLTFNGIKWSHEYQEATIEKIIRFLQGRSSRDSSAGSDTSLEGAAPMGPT

`CCc1cc(Cl)c(OC)c(C(=O)NCC2CCCN2CC)c1O` (stereo not given): in experiment [1], the survival is 1.5 (inactive). The red/green cell ratio (normalised) in experiment [2] was 0.67 (inactive). Further, the normalised cell number in experiment [2] (setting [6]) was determined as 1.29; in experiment [2] (setting [7]), 0.86. Moreover, the fold change is 0.847 (inactive) in experiment [3] (setting [8]) and 0.822 in experiment [3] (setting [9]). Moreover, the cell count in experiment [3] (setting [10]) came out at 7250; in experiment [3] (setting [11]) it was 8550.

Consider `Cc1c2oc3c(C)ccc(C(=O)OC(C)C4NC(=O)C(C(C)C)N(C)C(=O)CN(C)C(=O)C5CCCN5C(=O)C(C(C)C)NC4=O)c3nc-2c(C(=O)OC(C)C2NC(=O)C(C(C)C)N(C)C(=O)CN(C)C(=O)C3CCCN3C(=O)C(C(C)C)NC2=O)c(N)c1=O` (stereo not given) (I: cyclo([Sar][NMeV]TVP) / II: cyclo([Sar][NMeV]TVP); linker I:3-II:3 via Actinocin(9to1); configuration not given here), for which the parasite load remaining in experiment [4] was -0.105% (inactive). Further, in experiment [4], the viability (commonly a read-out of living cells in per cent, often relative to untreated cells) was 76.4%. Moreover, in experiment [2], the red/green cell ratio (normalised) is 1.97 (active). In addition, the figures for the normalised cell number in experiment [2] (setting [6]) and in experiment [2] (setting [7]) were 0.25 and 0.49, respectively. In addition, the values for the fold change in experiment [3] (setting [8]) and in experiment [3] (setting [9]) were 0.996 (inactive) and 1.67, respectively. The figures for the cell count in experiment [3] (setting [10]) and in experiment [3] (setting [11]) were 2910 and 2920, respectively.

Take `OC[C@H]1OC([S-])[C@H](O)[C@@H](O)[C@@H]1O.[Au+]` (stereo not given in full): the parasite load remaining in experiment [4] is 51.4% (inactive). Besides, the viability in experiment [4] turned out to be 97.6%. Moreover, the red/green cell ratio (normalised) in experiment [2] is 0.82 (inactive). Besides, the figures for the normalised cell number in experiment [2] (setting [6]) and in experiment [2] (setting [7]) were 1.15 and 0.95, respectively. In addition, the fold change in experiment [3] (setting [8]) was 0.865 (inactive); in experiment [3] (setting [9]) it was 2.52. Besides, the values for the cell count in experiment [3] (setting [10]) and in experiment [3] (setting [11]) were 9290 and 10700, respectively.

As for `NCC1CCCCC1CC(=O)O` (stereo not given), in experiment [4], the parasite load remaining was 148% (inactive) and 51.6% (inactive). The viability in experiment [4] was 89.1% and 119%. Moreover, the red/green cell ratio (normalised) in experiment [2] is 0.8 (inactive). The normalised cell number in experiment [2] (setting [6]) was 1.27; in experiment [2] (setting [7]), 1.02. Moreover, the fold change was 0.945 (inactive) in experiment [3] (setting [8]) and 5.86 in experiment [3] (setting [9]). The cell count in experiment [3] (setting [10]) came out at 12000; in experiment [3] (setting [11]), 12700.

Take `N[C@H](Cc1cc(I)c(Oc2ccc(O)c(I)c2)c(I)c1)C(=O)O`: the parasite load remaining in experiment [4] was 45.9% (inactive). Further, the viability in experiment [4] stood at 99.9%. In experiment [2], the red/green cell ratio (normalised) was 0.97 (inactive). The normalised cell number in experiment [2] (setting [6]) came out at 1.02; in experiment [2] (setting [7]) it was 0.99. Moreover, the fold change in experiment [3] (setting [8]) is 0.92 (inactive); in experiment [3] (setting [9]), 1.64. In addition, the cell count in experiment [3] (setting [10]) turned out to be 11400; in experiment [3] (setting [11]) it was 12400.

`CC(C)c1c(C(=O)c2ccccc2)c(-c2ccccc2)c(-c2ccc(F)cc2)n1CC[C@@H](O)C[C@@H](O)CC(=O)O`: in experiment [4], the parasite load remaining was 174% (inactive) and 44.6% (inactive). For the same compound, in experiment [4], the viability is 88% and 103%. Besides, the red/green cell ratio (normalised) in experiment [2] was 0.86 (inactive). Also, the normalised cell number in experiment [2] (setting [6]) turned out to be 1.3; in experiment [2] (setting [7]), 1.12. Moreover, the fold change in experiment [3] (setting [8]) was 0.867 (inactive); in experiment [3] (setting [9]), 3.4. For the same compound, the cell count worked out at 9140 in experiment [3] (setting [10]) and 10500 in experiment [3] (setting [11]).

As to `O=C(O)c1cc(O)c2c(c1)[C@@H]([C@H]1c3cc(C(=O)O)cc(O)c3C(=O)c3c(O[C@H]4O[C@H](CO)[C@@H](O)[C@H](O)[C@H]4O)cccc31)c1cccc(O[C@H]3O[C@H](CO)[C@@H](O)[C@H](O)[C@H]3O)c1C2=O`, in experiment [4], the parasite load remaining is 132% (inactive) and 77.3% (inactive). For the same compound, the viability in experiment [4] is 80.8% and 104%. Also, the red/green cell ratio (normalised) in experiment [2] is 0.69 (inactive). Moreover, the normalised cell number was found to be 1.22 in experiment [2] (setting [6]) and 0.84 in experiment [2] (setting [7]). Further, the fold change is 0.789 (inactive) in experiment [3] (setting [8]) and 9.83 in experiment [3] (setting [9]). Further, the cell count in experiment [3] (setting [10]) came to 10200; in experiment [3] (setting [11]), 12900.

On to `CNCC[C@@H](Oc1ccccc1)c1ccccc1`, for which the parasite load remaining in experiment [4] was 48% (inactive). The viability in experiment [4] is 116%. In addition, the red/green cell ratio (normalised) in experiment [2] was 1.13 (inactive). For the same compound, the normalised cell number in experiment [2] (setting [6]) worked out at 1.27; in experiment [2] (setting [7]), 1.44. In addition, the figures for the fold change in experiment [3] (setting [8]) and in experiment [3] (setting [9]) were 0.971 (inactive) and 1.23, respectively. The results for the cell count in experiment [3] (setting [10]) and in experiment [3] (setting [11]) were 10900 and 11200, respectively.

On to `CC(C)(C)NC[C@H](O)COc1ccccc1C1CCCC1`, for which the red/green cell ratio (normalised) in experiment [2] was 1.04 (inactive). Moreover, the normalised cell number in experiment [2] (setting [6]) was 1.13; in experiment [2] (setting [7]), 1.17. Also, the remaining NAD in experiment [5] was 10 nM (inactive).

For `CC(C)CCCC(C)[C@H]1CCC2C3CC=C4C[C@@H](O)CC[C@]4(C)C3CC[C@@]21C` (stereo not given in full), the parasite load remaining in experiment [4] was 39.9% (inactive). Moreover, the viability in experiment [4] was found to be 101%. In addition, in experiment [2], the red/green cell ratio (normalised) was 1.04 (inactive). Moreover, the normalised cell number in experiment [2] (setting [6]) worked out at 1.14; in experiment [2] (setting [7]), 1.19. For the same compound, the figures for the fold change in experiment [3] (setting [8]) and in experiment [3] (setting [9]) were 0.96 (inactive) and 2.49, respectively. Further, the cell count was found to be 12300 in experiment [3] (setting [10]) and 12900 in experiment [3] (setting [11]).

As to `CC(CCC(=O)O)[C@H]1CCC2C3C(=O)C[C@@H]4CC(=O)CC[C@]4(C)C3CC(=O)[C@@]21C` (stereo not given in full), the parasite load remaining in experiment [4] is 50.2% (inactive). Moreover, the viability in experiment [4] is 81.3%. The red/green cell ratio (normalised) in experiment [2] is 1.13 (inactive). Also, the normalised cell number in experiment [2] (setting [6]) was 0.93; in experiment [2] (setting [7]), 1.05. Besides, the fold change was 0.923 (inactive) in experiment [3] (setting [8]) and 1.77 in experiment [3] (setting [9]). The cell count is 11900 in experiment [3] (setting [10]) and 12900 in experiment [3] (setting [11]).

As for `CO/N=C(/C(=O)NC1C(=O)N2C(C(=O)OC(C)OC(C)=O)=C(COC(N)=O)CSC12)c1ccco1` (stereo not given), the parasite load remaining in experiment [4] was 60.6% (inactive). Further, the viability in experiment [4] was 138%. The red/green cell ratio (normalised) in experiment [2] is 1.1 (inactive). Further, the normalised cell number in experiment [2] (setting [6]) came to 0.93; in experiment [2] (setting [7]) it was 1.02. The fold change in experiment [3] (setting [8]) was 0.889 (inactive); in experiment [3] (setting [9]) it was 1.77. For the same compound, the cell count was found to be 12300 in experiment [3] (setting [10]) and 13900 in experiment [3] (setting [11]).

As for `CC[C@@H]1OC(=O)C[C@@H](O)[C@H](C)[C@@H](O[C@@H]2O[C@H](C)[C@@H](O)[C@H](N(C)C)[C@H]2O)[C@@H](CCN2C[C@H](C)C[C@H](C)C2)C[C@@H](C)C(=O)/C=C/C(C)=C\[C@@H]1CO[C@@H]1O[C@H](C)[C@@H](O)[C@@H](OC)[C@H]1OC`, in experiment [4], the parasite load remaining was 64.4% (inactive). The viability in experiment [4] is 108%. Further, the red/green cell ratio (normalised) in experiment [2] was 0.98 (inactive). The normalised cell number in experiment [2] (setting [6]) came out at 1.1; in experiment [2] (setting [7]) it was 1.07. The fold change in experiment [3] (setting [8]) was 0.885 (inactive); in experiment [3] (setting [9]), 3.65. For the same compound, the cell count was 12100 in experiment [3] (setting [10]) and 13600 in experiment [3] (setting [11]).

On to `CC(=O)Nc1ccc(S(=O)(=O)Nc2onc(C)c2C)cc1`, for which the parasite load remaining in experiment [4] is 53.8% (inactive). The viability in experiment [4] amounted to 98%. In addition, the red/green cell ratio (normalised) in experiment [2] is 0.94 (inactive). Moreover, the normalised cell number in experiment [2] (setting [6]) came to 1; in experiment [2] (setting [7]) it was 0.93. Also, the fold change in experiment [3] (setting [8]) was 0.897 (inactive); in experiment [3] (setting [9]), 5. The results for the cell count in experiment [3] (setting [10]) and in experiment [3] (setting [11]) were 11800 and 13200, respectively.
